Experimental data published in PubChem BioAssay.
Active and inactive are the calls of the source. How the calls were made is not given here.

Target: Pantothenate synthetase (Mycobacterium tuberculosis (strain ATCC 25618 / H37Rv)) (UniProt P9WIL5)
Experiment: Recombinant Mtb pantothenate synthetase (PanC) inhibitors, coupled enzyme, confirmatory (AID 375);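 further: 0% = full reaction with vehicle and 100% = no enzyme background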
Details: coupled enzyme assay; at 10 µM, active compounds read high

Chain of Pantothenate synthetase (Mycobacterium tuberculosis (strain ATCC 25618 / H37Rv)) (P9WIL5 whole entry, looked up): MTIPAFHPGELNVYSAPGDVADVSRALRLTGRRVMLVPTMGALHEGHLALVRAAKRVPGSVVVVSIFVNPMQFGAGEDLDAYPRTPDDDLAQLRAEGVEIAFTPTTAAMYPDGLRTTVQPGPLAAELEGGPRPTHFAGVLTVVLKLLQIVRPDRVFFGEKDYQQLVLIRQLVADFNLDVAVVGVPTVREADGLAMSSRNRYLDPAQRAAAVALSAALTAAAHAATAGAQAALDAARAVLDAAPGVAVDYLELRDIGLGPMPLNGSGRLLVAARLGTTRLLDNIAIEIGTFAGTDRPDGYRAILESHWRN

Compound | inhibition
C[N+](C)(C)CCCCCCCCCC[N+](C)(C)C | 4% (inactive)
C/C=C(\C)c1nnc(NC(=O)OCC)s1 | 0% (inactive)
O=C1CC(c2ccco2)CC(O)=C1C=NCCN1CCNCC1 (configuration not stated) | 0% (inactive)
CC(C)(C)NC(=O)CC(CC(=O)O)c1ccccc1 (configuration not stated) | 0% (inactive)
COc1ccc2c(c1)C1(Nc3ccccc3-c3nc4ccccc4n31)C(=O)N2 (configuration not stated) | 0% (inactive)
COc1ccc(-n2nnnc2SCC(=O)c2ccc(O)c(O)c2)cc1 | 0% (inactive)
O=C(c1csc2ccccc12)n1cccn1 | 0% (inactive)
CCn1c(SCC(=O)N2CCOCC2)nc2c(c1=O)SC(C)C2 (configuration not stated) | 0% (inactive)
Cc1ccc(-c2nnc(SCC(=O)N3c4ccccc4NC(=O)C3(C)C)n2N)cc1 | 1% (inactive)
CCC(=O)N1CCNC(=O)C1CC(=O)Nc1ccc(C)c(Cl)c1 (configuration not stated) | 0% (inactive)
Cc1ccc(-c2cc(C(F)(F)F)n3nc(C(=O)N4CCCC4)cc3n2)cc1 | 5% (inactive)
CC(C)(C)C(=O)Cn1c[n+](N)cn1 | 1% (inactive)
O=C(O)C1C2C=CC(C3CC23)C1C(=O)NCCc1ccccc1 (configuration not stated) | 6% (inactive)
CCOc1ccccc1C(=O)NCC(=O)OCC(=O)N1C(C)CCCC1C (configuration not stated) | 7% (inactive)
CCCNC(=O)C1=C(C)C(=O)OC12CCC(C)CC2 (configuration not stated) | 0% (inactive)
CSc1nnc(-c2ccc(NC(=O)CCc3ccccc3)cc2)n1C | 0% (inactive)
Cn1cccc1C(=O)NC(=O)CSc1nnc(C2CC2)n1-c1ccccc1 | 0% (inactive)
CCC(Sc1nc(-c2ccccc2)c(C#N)c(=O)[nH]1)C(=O)Nc1cc(C)on1 (configuration not stated) | 0% (inactive)
CN(C)c1ccc(NC(=O)c2cc3c(=O)n4ccccc4nc3n2C)cc1 | 7% (inactive)
N#CC1=C(N)N(c2ccccc2)C(c2ccccc2)C1(C#N)C#N (configuration not stated) | 0% (inactive)
CCOC(=O)c1ccc(N2C(=O)CC(N(C)CCc3ccc(OC)c(OC)c3)C2=O)cc1 (configuration not stated) | 2% (inactive)
Cc1cccc2cc(C#N)c(NCCNC(=O)NC3CCCCC3)nc12 | 1% (inactive)
